Laboratory results reported in PubChem BioAssay AID492967 (ICCB-Longwood Screening Facility, Harvard Medical School, 2010).
Among all 140,000 compounds or so, about 320 (0.23%) were called active. What follows is part of a selection rich in actives, with near analogues and random picks from the rest. A number with no mark means an inactive call. Rule as the data show it: active = z-score mostly below about -2.9 (no sharp cut-off); inactive = mostly above about -1.9.

Each compound was assayed on CapD gamma-glutamyltranspeptidase (Bacillus anthracis Ames Ancestor) (assay: Bacillus anthracis CapD inhibitors, primary screen, biochemical, fluorescence intensity (AID 492967)). Settings: purified CapD enzyme, fluorescence intensity read-out; hits give low values.

Row | Structure (SMILES) | z-score
1 | COc1ccc(C(=O)OC2CC(C)=CCC3(C)CCC(O)(C(C)C)C23)cc1O (stereo not drawn) | -0.385
2 | CCOc1ccc(CCNC(=O)c2nnc(-c3cccnc3)o2)cc1OCC | 0.25
3 | CCC(C)c1ccc(N2C(=O)C=CC2=O)cc1 (stereo not drawn) | -0.045
4 | Cc1ccc2c(c1)-c1onc(C(=O)NC3CCCCC3)c1CO2 | 3.98
5 | CC1CCN(c2nc3nonc3nc2Nc2cccc(Br)c2)CC1 | 0.265
6 | CC1=NN(c2ccccc2)C(=O)CC1 | 0.205
7 | NC(=O)CCc1cn(-c2ccccc2)nc1-c1ccccc1 | -0.045
8 | CCN(c1ccccc1)S(=O)(=O)c1cc2c(cc1C)n(C)c(=O)c(=O)n2C | 4.49
9 | COc1cccc(C(=O)c2cc3ccc(O)cc3oc2=O)c1 | -6.04 (active)
10 | Nc1ccc(C(=O)Nc2nc3ccc(NC(=O)c4ccccc4)cc3s2)cc1 | 13.6
11 | CC1(C)c2ccccc2N2CCC(=O)NC21/C=C/c1cccnc1 (stereo not drawn) | 0.115
12 | COC(=O)c1c(NC(=O)Cn2nc([N+](=O)[O-])c(Br)c2C)sc2c1CCC(C)C2 (stereo not drawn) | -0.48
13 | COc1ccc(OC)c(/C=N/NC(=O)c2cn(C)c3ccccc23)c1 | 14.4
14 | CCO/C=C1\C(=O)N(c2ccc(C)cc2C)C(=O)c2cc(OC)ccc21 | 0.06
15 | Nc1c(C(=O)O)noc1C(=O)c1ccccc1 | 2.44
16 | O=C(OCC(=O)N1CCCCC1)c1ccc(OC(F)(F)F)cc1 | 0.135
17 | FC(F)(F)C1=CC=NCCN1 | -4.38 (active)
18 | COc1ccc(C2Nc3ccccc3C(=O)N2c2ccccc2)cc1CSc1nc2ccccc2s1 (stereo not drawn) | 34.5
19 | CC(C)(C)c1ccc(OCCCn2c(=O)sc3ccccc32)cc1 | 0.35
20 | CC(NC(=O)Cn1nc(-c2ccc(Cl)cc2)c2ccccc2c1=O)c1ccccc1 (stereo not drawn) | -0.405

Row | Structure (SMILES) | z-score
21 | O=[N+]([O-])c1cccc(C2(O)CN(c3ccc(Cl)cc3)C3=[N+]2CCCS3)c1 (stereo not drawn) | 0.185
22 | CC(C)Oc1ccccc1Oc1ccc([N+](=O)[O-])cn1 | -0.145
23 | COC(=O)c1sc(-c2cccs2)cc1NS(=O)(=O)c1ccccc1 | 41.9
24 | COc1ccc(CCNC(=O)CCC(=O)Nc2nc(-c3cc4ccccc4oc3=O)cs2)cc1OC | 0.27
25 | O=C1CCCC2=C1C(c1ccc(Cl)cc1)c1c(ccc3ccccc13)N2 (stereo not drawn) | 0.255
26 | Cc1ccc2cc(C)c(C)cc2c1 | -0.345
27 | CC(C)Oc1ccccc1C(N)=O | -0.285
28 | O=C(Oc1ccc(C=Nc2cccc(Br)c2)cc1)c1ccccn1 | -0.36
29 | Cc1ccc2cc3cc(C(=O)NCc4ccc(F)cc4)oc3nc2c1 | 50.4
30 | CC(C)C(O)(C(=O)OC[C@@H]1CC[N+]2([O-])CCC[C@@H]12)C(C)O (stereo partly drawn) | 0.78
31 | O=C1C2C3c4ccccc4C(c4ccccc43)C2C(=O)N1c1ccccc1Cl (stereo not drawn) | 0.425
32 | CN(CC(=O)O)S(=O)(=O)c1ccc2oc3ccccc3c2c1 | 0.355
33 | N#Cc1c(-c2ccccc2)cc(-c2ccccc2)c(C#N)c1N | 21
34 | CN(c1ncnc2c1nc1n2CCCCC1)C1CCCCC1 | 0.88
35 | Nc1ccc2c(c1)C/C(=C\c1ccco1)C2=O | -3.17
36 | CC(C)(C)C(=O)N(Cc1cccnc1)Cc1ccc(Cl)cc1Cl | -0.865
37 | CC1=C(C(=O)OCCc2ccccc2)C(c2ccccc2C(F)(F)F)NC(=O)N1C (stereo not drawn) | -0.495
38 | Cc1c(Cl)cccc1N=C1NC(=O)/C(=C/c2ccco2)S1 | -1
39 | N#C/C(=C\C=C\c1ccccc1)c1nc2ccccc2[nH]1 | 2.54
40 | CN1C(=O)C(=Cc2cn(CC(=O)NCc3ccco3)c3ccccc23)C(=O)N(C)C1=O | -0.57

Row | Structure (SMILES) | z-score
41 | CCOc1cc(/C=C2\SC(=S)N(C(C)C(=O)O)C2=O)ccc1O (stereo not drawn) | -2.57
42 | ClCCOc1nc(N2CCOCC2)nc(N2CCOCC2)n1 | -0.68
43 | COc1ccc(C(Nc2ncnc3c2ncn3C2CC=C(CO)CC2)(c2ccccc2)c2ccccc2)cc1 (stereo not drawn) | -0.275
44 | CC12CCC(C(=O)O)(CC1=O)C2(C)C (stereo not drawn) | -0.19
45 | CCN1C(=O)/C(=C/c2ccccc2)SC1=S | 0.005
46 | CC1(C)CC2(CCCN(CC#N)C2)CCS1 (stereo not drawn) | 0.425
47 | O=C(CSc1ccc(Cl)cc1)N1CCC(C(F)(F)F)CC1 | 0.56
48 | O=C(O)CCCN1C(=O)/C(=C2\SC(=S)N(CCCC(=O)O)C2=O)SC1=S | 1.03
49 | CCCCc1ccc2nc(N)sc2c1 | -0.715
50 | CC(Oc1ccc(OC(C)C(=O)/C=C/N(C)C)cc1)C(=O)/C=C/N(C)C (stereo not drawn) | -1.18
51 | O=C(CC(NCc1ccco1)C(=O)O)Nc1cccc(C(F)(F)F)c1 (stereo not drawn) | -0.155
52 | COc1ccc2oc(=O)c(C(=O)O)cc2c1 | 31.1
53 | CC(C)C(=O)Nc1c2c(nn1-c1ccccc1)CSC2 | 0.225
54 | CCN1C(=O)/C(=C2/Sc3ccccc3N2C2CCCCC2)SC1=S | -0.02
55 | COc1ccc(C(=O)N2CCN(C(=O)OCc3ccc(SC(F)(F)F)cc3)CC2)cc1F | 0.325
56 | COc1ccc2nc3oc(C(=O)NC4CC4)cc3cc2c1 | 3.45
57 | COCCNC(=O)c1ccc(Cn2c(SCC(=O)NCC3CCCO3)nc3ccc(Br)cc3c2=O)cc1 (stereo not drawn) | -0.085
58 | O=C1CCc2ccccc2CN1 | 0.13
